Screens from PubChem BioAssay.
LDHA block: qHTS assay for inhibitors of human lactate dehydrogenase; L-lactate dehydrogenase A chain (Homo sapiens), P00338; purified LDHA, NADH/diaphorase-resazurin fluorescence; stronger effect = lower value; activity change, % (values are at about 110 or 230 µM); hit rate 0.15% among 480,000; AID 1347041, 2019; in the data active means activity change below about -30%; inconclusive means mostly about -25% to -30%;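 further: plate controls were DMSO wells for no effect and wells without enzyme for full effect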
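Human LDH5 at 2 nM final in Tris HCl pH 7.4 with 0.06 mM NADH and 0.2 mM pyruvate, reacted 5 minutes at room temperature. Remaining NADH coupled via diaphorase/resazurin; resorufin fluorescence read at 0 and 20 minutes, normalized to enzyme-free and DMSO wells.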
IL-1B inflam inh: qHTS for Inhibitors of Inflammasome Signaling: IL-1-beta AlphaLISA Primary Screen | THP-1 LPS/ATP IL-1B secretion, AlphaLISA, 16 h; stronger effect = lower value | activity change, % at 57.5 µM | hit rate 4.7% among 360,000; in the data active means activity change below about -50%; inconclusive means mostly about -30% to -49%
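Secreted IL-1B measured by AlphaLISA bead assay after 16 h compound exposure of THP-1 cells; compounds (final up to 57.5 uM) added 1 h before LPS (250 ng/mL) and ATP (1.25 mM) stimulation; lower signal means less secretion.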
DT40 TDP1 CPT: qHTS for Inhibitors of human tyrosyl-DNA phosphodiesterase 1 (TDP1): qHTS in cells in presence of CPT; chicken DT40 Tdp1-/-;hTDP1 cells + 20 nM CPT, ATP luminescence, 48 h; Potency, µM (highest dose often 46.2 µM), inactives show at the top dose activity change, negative = growth inhibition, most hits filed as inhibitors; hit rate 12% among 420,000; AID 686979, 2013; further: potency means the concentration at half of the fitted maximal effect; nearly all actives have a fitted effect of over 55% in size
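Cell growth measured by CellTiter-Glo luminescence after a minimum 48 h, 37 C compound exposure with 20 nM CPT in Tdp1-knockout DT40 cells stably expressing hTDP1, seeded 400/well; qHTS titration format.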
DT40 TDP1 no CPT: qHTS for Inhibitors of human tyrosyl-DNA phosphodiesterase 1 (TDP1): qHTS in cells in absence of CPT. hit rate 15% among 420,000. Potency, µM (series often up to 46.2 µM), for inactives: top-dose activity change, negative = growth inhibition, hits mostly inhibitors. DT40 Tdp1-/- hTDP1 cells, no CPT, ATP luminescence, 48 h; further: potency means the concentration at half of the fitted maximal effect; nearly all actives have a fitted effect of over 55% in size
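Chicken DT40 Tdp1-/- cells complemented with human TDP1, screened without camptothecin (DMSO vehicle only), 400 cells/well. Compounds pin-transferred, cells incubated at 37 °C for at least 48 hr. Growth read as ATP-dependent luminescence (CellTiter-Glo, 30 min at RT).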
RORg inh: qHTS for inhibitors of ROR gamma transcriptional activity; Nuclear receptor ROR-gamma (Mus musculus), P51450; Drosophila S2 Gal4-RORgamma UAS-luciferase reporter, 20 h; Potency, µM (series often up to 53.6 µM), inactives show at the top dose activity change, negative = inhibition, hits mostly inhibitors; hit rate 5.4% among 310,000; AID 2551, 2010; further: potency means the concentration at half of the fitted maximal effect; nearly all actives have a fitted effect of over 60% in size
Target sequence (P51450 whole entry, looked up, the tested form may be a part): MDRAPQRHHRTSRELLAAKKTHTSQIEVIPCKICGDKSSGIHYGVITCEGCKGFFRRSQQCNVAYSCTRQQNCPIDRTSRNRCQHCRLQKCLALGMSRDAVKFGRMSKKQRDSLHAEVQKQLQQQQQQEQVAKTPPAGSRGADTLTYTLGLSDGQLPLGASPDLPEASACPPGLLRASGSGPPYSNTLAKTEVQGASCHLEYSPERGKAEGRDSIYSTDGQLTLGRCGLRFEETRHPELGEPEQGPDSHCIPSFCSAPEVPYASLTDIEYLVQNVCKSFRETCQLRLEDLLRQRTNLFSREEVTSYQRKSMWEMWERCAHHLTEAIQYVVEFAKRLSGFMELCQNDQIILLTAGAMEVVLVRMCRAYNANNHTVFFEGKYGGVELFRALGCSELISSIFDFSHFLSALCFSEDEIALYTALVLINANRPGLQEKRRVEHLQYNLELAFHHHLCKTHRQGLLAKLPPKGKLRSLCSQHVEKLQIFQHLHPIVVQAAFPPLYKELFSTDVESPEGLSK
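Drosophila Schneider cells stably carrying a metallothionein-driven Gal4 DBD–ROR gamma fusion and a UAS-Photinus luciferase reporter were exposed to compound for 1 hr, then induced with copper sulfate (700 uM final) for 20 hr at ambient temperature before luminescence reading.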
VP16 counter: VP16 counterscreen qHTS for inhibitors of ROR gamma transcriptional activity. Drosophila S2 Gal4-VP16 UAS-luciferase, luminescence, 20 h. Potency, µM (series often up to 53.6 µM), for the others: at the highest dose activity, negative = inhibition, usual class: inhibitors. hit rate 3.5% among 310,000. AID 2546, 2010;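 further: Gal4-VP16 expression switched on by copper sulfate through the metallothionein promoter; potency means the concentration at half of the fitted maximal effect; nearly all actives have a fitted effect of over 50% in size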
The depositor's hits bear a star; [ ] = remark or other dose. Most compounds without a hit are left out; they make up all but 18% or so of the library. Unless noted, the call rests on the fitted dose curve; in most records, active means well fitted curve in the direction sought with a large enough effect; inconclusive means small, poorly fitted or top-dose-only effect, or another doubt; inactive means no such curve, though single readings can be large; an effect the other way counts as inactive or inconclusive. Unless noted, on the % scale 0 is the no-effect control and ±100 the full control effect.

How did O=C(Nc1ccc(F)cc1)c1nc[nH]c1C(=O)Nc1ccc([N+](=O)[O-])cc1 do in these assays?
LDHA block: -15; IL-1B inflam inh: -1; DT40 TDP1 CPT: inconclusive; DT40 TDP1 no CPT: 15µM*; RORg inh: 5µM*; VP16 counter: 7.1µM*

Results for Cc1cccc(OCCOCCSc2ncccn2)c1 ?
LDHA block: -4; IL-1B inflam inh: 24; DT40 TDP1 CPT: -10%; DT40 TDP1 no CPT: -30%; RORg inh: inconclusive; VP16 counter: 19%

Results for CCCNC(=O)C1(C)CCCN(C(=O)COCc2ccccc2)C1 (stereo unspecified) ?
LDHA block: -2; IL-1B inflam inh: 0; DT40 TDP1 CPT: 5%; DT40 TDP1 no CPT: 15%

How did COc1ccc(CC(N)c2csc(NC(=O)c3ccc(OC)cc3)n2)cc1 (stereo unspecified) do in these assays?
LDHA block: 3; IL-1B inflam inh: inconclusive; DT40 TDP1 CPT: 16µM*; DT40 TDP1 no CPT: 21µM*

How did O=C(C[N+]12CCCc3cccc(c31)CCC2)c1ccc2ccccc2c1 do in these assays?
DT40 TDP1 CPT: 5µM*; DT40 TDP1 no CPT: 7.1µM*

What do the screens show for `Cc1ccc(-c2csc(NC(=O)C34CC5CC(CC(C5)C3)C4)n2)cc1`?
LDHA block: 7

Results for CCC(Oc1ccccc1)C(=O)Nc1nn2c(-c3ccc(OC)c(OC)c3)nnc2s1 (stereo unspecified) ?
LDHA block: 1

How did CCc1ccc2oc(=O)cc(CN3CCN(C(=O)c4ccco4)CC3)c2c1 do in these assays?
LDHA block: -11

Results for COc1ccc2cc(C(=O)C3CCCN(C(=O)c4snnc4C)C3)ccc2c1 (stereo unspecified) ?
LDHA block: 2; IL-1B inflam inh: inconclusive; DT40 TDP1 CPT: 16µM*; DT40 TDP1 no CPT: 23µM*; RORg inh: inconclusive; VP16 counter: -5%

What do the screens show for `CCCCNC(=O)CCC(=O)Nc1ccc2nc(N3CCN(C)CC3)cc(C)c2c1`?
LDHA block: -11; IL-1B inflam inh: 22; DT40 TDP1 CPT: -2%; DT40 TDP1 no CPT: -2%; RORg inh: 26%; VP16 counter: -23%[10 µM]

Results for CCCCCC(=O)Nc1cccc(C2=NOC3(C2)C[C@@H](C(N)=O)N(C(=O)CC(c2ccccc2)c2ccccc2)C3)c1 (stereo partly specified) ?
LDHA block: 1; IL-1B inflam inh: 0; DT40 TDP1 CPT: 23µM*; DT40 TDP1 no CPT: inconclusive; RORg inh: 30%; VP16 counter: -4%

Results for COC(Cc1nnc(SC)n1-c1ccccc1)OC ?
LDHA block: -6; IL-1B inflam inh: 11; DT40 TDP1 CPT: 14%; DT40 TDP1 no CPT: -3%; RORg inh: 5%; VP16 counter: 4%

What do the screens show for `COCc1nnc(NC(=O)C2CC(=O)N(c3ccc(F)cc3)C2)s1` (stereo unspecified)?
LDHA block: 5

How did Cn1c(C=O)cc2ccccc21 do in these assays?
LDHA block: -4

What do the screens show for `O=[N+]([O-])c1ccc(Cl)c(S(=O)(=O)/N=C(/Sc2ccc(Br)cc2)c2ccccc2)c1`?
LDHA block: -3; DT40 TDP1 CPT: 6.3µM*; DT40 TDP1 no CPT: 2.8µM*

How did O=C(O)c1cccc(COc2ccc(CO)cc2Cl)c1 do in these assays?
LDHA block: -4; IL-1B inflam inh: 0; DT40 TDP1 CPT: -15%; DT40 TDP1 no CPT: -28%; RORg inh: 1.8µM*; VP16 counter: 5µM*

What do the screens show for `Cc1ccc(SCCNC(=S)Nc2ccc(C)cc2C)cc1`?
LDHA block: -6; IL-1B inflam inh: 0; DT40 TDP1 CPT: 1%; DT40 TDP1 no CPT: 3%; RORg inh: 3.5µM*; VP16 counter: 7.9µM*

Results for O=C(O)c1ccc(Nc2nc(-c3cc4ccccc4oc3=O)cs2)cc1 ?
LDHA block: -4

How did CCOC(=O)/C=C1/SCC(=O)N1CC(=O)NC12CC3CC(CC(C3)C1)C2 do in these assays?
LDHA block: 1; IL-1B inflam inh: 18; DT40 TDP1 CPT: inconclusive; DT40 TDP1 no CPT: 21µM*

What do the screens show for `CN(C)S(=O)(=O)c1ccc(N2CCOCC2)nc1`?
LDHA block: 0; IL-1B inflam inh: -8; DT40 TDP1 CPT: -2%; DT40 TDP1 no CPT: -7%; RORg inh: 10%; VP16 counter: -7%

What do the screens show for `CCCNC(=O)C1(C)CCCN(Cc2cc(-c3ccccc3)nn2C)C1` (stereo unspecified)?
LDHA block: 1; IL-1B inflam inh: -8; DT40 TDP1 CPT: inconclusive; DT40 TDP1 no CPT: 16µM*

What do the screens show for `CCn1c2ccccc2c2cc(/C=N/O)ccc21`?
LDHA block: 0; IL-1B inflam inh: -12; DT40 TDP1 CPT: inconclusive; DT40 TDP1 no CPT: inconclusive; RORg inh: -21%; VP16 counter: -7%

Results for Cc1cc(C)c(C#N)c(SCC(=O)Nc2ccc(S(=O)(=O)Nc3ncccn3)cc2)n1 ?
LDHA block: -6; IL-1B inflam inh: inactive; DT40 TDP1 CPT: -6%; DT40 TDP1 no CPT: inconclusive; RORg inh: 8.9µM*; VP16 counter: 13µM*

Results for CSc1cccc(NC(=O)/C=C/c2cccc(F)c2)c1 ?
LDHA block: 13

How did COc1cc(O)c2c(c1)C(=O)c1cc(C)cc(O)c1C2=O do in these assays?
DT40 TDP1 CPT: 0%; DT40 TDP1 no CPT: -18%; RORg inh: -16%; VP16 counter: 6%

How did Cc1cc(C)nc(SCC(=O)Nc2ccc(S(=O)(=O)Nc3ncccn3)cc2)n1 do in these assays?
LDHA block: -1; IL-1B inflam inh: 9; DT40 TDP1 CPT: -3%; DT40 TDP1 no CPT: -4%; RORg inh: 1%; VP16 counter: inconclusive

What do the screens show for `Cc1ccc(-n2nnc(-c3nccn3C)n2)cc1`?
LDHA block: 0; IL-1B inflam inh: 11; DT40 TDP1 CPT: 23µM*; DT40 TDP1 no CPT: 21µM*; RORg inh: inconclusive; VP16 counter: inconclusive

How did COc1cc(CN(CC2CCCO2)C(=O)COc2ccc(Br)cc2)cc(OC)c1OC (stereo unspecified) do in these assays?
LDHA block: 0
